We go through 9 compounds from PMC5540273 (PLoS ONE, 2017).

Holding throughout (details): concentration: 1 μM, replicates: in singlicate; n = 1
Assay [1] relates to BTK.
Assay [2] concerns BUB1.
Assay [3] concerns CAMK1B.
For assay [4], the system named is CAMK1D.
For assay [5], the system named is CAMK1G.
Assay [6] relates to CAMK1.
Assay [7] deals with CAMK2A.
Assay [8] relates to CAMK2B.
The subject of assay [9] is CAMK2D.
The subject of assay [10] is CAMK2G.
In assay [11] the test system is CAMK4.
Assay [12] deals with CAMKK1.
Assay [13] relates to CAMKK2.
The subject of assay [14] is CASK.
In assay [15] the test system is T1, CDC2L1.
T1 construct: gene CDK11B

In assay [16] the test system is CDC2L2.
Assay [17] relates to T2, CDC2L5.
T2 construct: gene CDK13

Assay [18] has as its system T3, CDK11.
T3 construct: gene CDK19

Assay [19] deals with CDK2.
Assay [20] has as its system CDK3.
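Also: KINOMEscan kinase panel screen.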

As to `CN1c2ccc(-c3ccc(C(N)=O)cc3)cc2-c2[nH]ncc2S1(=O)=O`, the “%Inh” value in assay [1] is listed as 0%; in assay [2] it was 0%; in assay [3], 32%; in [4] it was 10%; in [5], 0%; in assay [6], 27%. Also, the “%Inh” value in [7] is reported as 11%; in assay [8] it was 7%; in assay [9], 18%; in assay [10], 2%; in assay [11], 16%; in assay [12], 100%. The “%Inh” value in [13] worked out at 21%; in assay [14] it was 1%; in assay [15] it was 0%; in [16], 0%; in [17], 2%; in assay [18], 0%. For the same compound, the “%Inh” value in assay [19] and in [20] was 0% throughout.

Take `CC(C)c1ccc(O)cc1Nc1ccnc2ccc(C(F)(F)F)cc12` [GW482059]: the “%Inh” value in assay [1] came to 0%; in assay [2], 13%; in assay [3], 27%; in assay [4], 0%; in assay [5] it was 0%; in assay [6] it was 0%. Besides, the “%Inh” value in assay [7] is given as 0%; in assay [8] it was 0%; in [9], 0%; in [10], 1%; in [11] it was 14%; in assay [12], 0%. In addition, the “%Inh” value came out at 0% in [13]; 0% in [14]; 0% in [15]; 5% in [16]; 0% in assay [17]; 0% in [18]. Also, the “%Inh” value in assay [19] and in assay [20] was 0% each time.

Regarding `Cc1ccc(NC(=O)Nc2ccccc2)cc1-c1ccc(C(=O)Nc2ccncc2)cc1` [GSK1398471], the “%Inh” value in assay [1] amounted to 0%; in [2] it was 0%; in assay [3], 13%; in assay [4], 20%; in assay [5], 0%; in assay [6], 15%. For the same compound, the “%Inh” value is listed as 0% in assay [7]; 0% in assay [8]; 0% in [9]; 9% in [10]; 0% in [11]; 0% in [12]. The “%Inh” value in [13] amounted to 19%; in assay [14] it was 0%; in assay [15], 0%; in assay [16] it was 13%; in assay [17], 0%; in assay [18], 11%. Further, the “%Inh” value in assay [19] was found to be 1%; in [20] it was 0%.

Turning to `CSc1ccc(-c2nc3n(c2-c2ccncc2)CCC3)cc1` [SKF-105561], the “%Inh” value is on record as 0% in assay [1]; 90% in [2]; 0% in assay [3]; 15% in [4]; 0% in assay [5]; 0% in assay [6]. For the same compound, the “%Inh” value in assay [7] is 0%; in assay [8] it was 0%; in [9], 0%; in assay [10] it was 0%; in assay [11], 30%; in [12] it was 0%. For the same compound, the “%Inh” value is listed as 0% in assay [13]; 3% in [14]; 15% in assay [15]; 24% in assay [16]; 30% in assay [17]; 0% in assay [18]. Further, the “%Inh” value in [19] and in assay [20] was 0% throughout.

On to `CCc1ccc(-c2ccc3c(c2)-c2n[nH]cc2S(=O)(=O)N3C)cc1`, for which the “%Inh” value in [1], in assay [2], in [3], in [4], in assay [5] and in [6] was 0% each time. Besides, the “%Inh” value is on record as 0% in assay [7]; 0% in assay [8]; 21% in assay [9]; 5% in assay [10]; 11% in assay [11]; 10% in assay [12]. Also, the “%Inh” value in assay [13] turned out to be 6%; in assay [14] it was 29%; in [15] it was 0%; in assay [16], 0%; in assay [17], 0%; in assay [18], 7%. The “%Inh” value is 26% in [19] and 0% in [20].

Take `CCCCc1nn2ncccc2c1-c1ccnc(NC2CC2)n1` [GW684374]: the “%Inh” value in [1] was determined as 0%; in assay [2], 91.3%; in assay [3] it was 12%; in assay [4], 5%; in assay [5] it was 9%; in [6], 9%. Also, the “%Inh” value turned out to be 0% in [7]; 0% in assay [8]; 12% in assay [9]; 7% in [10]; 0% in [11]; 0% in assay [12]. Besides, the “%Inh” value in assay [13] is 14%; in [14], 0%; in [15], 0%; in [16] it was 11%; in assay [17] it was 0%; in [18], 5%. The “%Inh” value in [19] and in [20] was 0% each time.

Take `Cn1cncc1C(=O)NC1CCN(c2ccnc(Nc3ccc(F)cc3)n2)C1` (stereo not drawn) [GSK1379717]: the “%Inh” value in assay [1] was found to be 0%; in assay [2], 32%; in assay [3], 0%; in assay [4], 22%; in [5], 12%; in assay [6] it was 16%. The “%Inh” value is reported as 0% in assay [7]; 0% in assay [8]; 24% in [9]; 32% in assay [10]; 0% in [11]; 30% in [12]. Also, the “%Inh” value in assay [13] worked out at 32%; in assay [14] it was 14%; in assay [15], 0%; in [16], 6%; in [17] it was 0%; in assay [18], 3%. Moreover, the “%Inh” value in assay [19] and in assay [20] was 0% in each case.

As for `O=C1NC(=O)C(c2ccc(Cl)cc2)=C1Nc1ccc(O)cc1` [SB-340867], the “%Inh” value is given as 0% in assay [1]; 0% in assay [2]; 0% in [3]; 99.8% in assay [4]; 0% in [5]; 100% in assay [6]. In addition, the “%Inh” value in [7] is on record as 0%; in assay [8] it was 0%; in [9], 0%; in assay [10] it was 6%; in [11], 0%; in assay [12] it was 0%. In addition, the “%Inh” value in [13] is reported as 0%; in assay [14], 4%; in assay [15], 0%; in assay [16] it was 0%; in assay [17], 0%; in assay [18], 0%. Moreover, the figures for the “%Inh” value in [19] and in assay [20] were 0% and 4%, respectively.

For `COc1cccc(CNC(=O)NC2CCN(c3ccnc(Nc4ccc(F)cc4)n3)C2)c1` (stereo not drawn) [GSK1379723], the “%Inh” value in [1] is 0%; in [2], 27%; in assay [3] it was 23%; in [4], 14%; in assay [5] it was 0%; in [6], 14%. For the same compound, the “%Inh” value in assay [7] is 0%; in assay [8], 0%; in [9], 0%; in assay [10], 82%; in [11], 0%; in [12] it was 79%. Further, the “%Inh” value in [13] turned out to be 78%; in assay [14], 27%; in [15], 0%; in assay [16], 0%; in assay [17], 0%; in [18] it was 0%. The “%Inh” value in assay [19] is on record as 0%; in assay [20], 6%.
